Reference: PubChem BioAssay AID1347417 (National Center for Advancing Translational Sciences (NCATS), 2020)
Out of some 120,000 compounds screened, about 5,300 (4.4%) were called active. Entries that show only a call come without a potency. Roughly 22% stayed inconclusive and do not appear here. This excerpt belongs to a sample that is enriched for actives. Unmarked numbers belong to inactive results. The call rests on the fitted dose curve; in most records, active means well fitted inhibition curve with a large enough effect; inconclusive means small, poorly fitted or top-dose-only effect; inactive means no such curve, though single readings can be large or run the other way.

experiment: qHTS Primary assay for Inhibitors of Plasmodium falciparum Dd2 growth in vitro; further: nearly all actives have a fitted effect of over 65% in size; conditions: P. falciparum Dd2 growth, SYBR Green, 72 h; series mostly up to 28.9 µM
Method in brief: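 Infected erythrocytes (Dd2, 0.3% parasitemia, 2.5% hematocrit final) are added to compound in RPMI-1640/Albumax II medium, grown 72 h at 37C in low oxygen, then lysed with saponin/Triton-X containing SYBR Green and read by fluorescence.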
Potency means the concentration at half of the fitted maximal effect.

Row | Structure (SMILES) | Potency | activity, negative = inhibition
1 | Cc1cc(C)n(-c2cccc(CN(C)Cc3nc(-c4ccccn4)no3)c2)n1 | inactive | 
2 | O=C1NCCOCCCN(C(=O)NCCc2ccccc2)[C@H]2CCC[C@@H]12 | inactive | 
3 | O=Cc1cccc(-c2cc(F)cc(F)c2)c1 | inactive | 
4 | CCN1c2cc(C(=O)NCc3ccc(OC)cc3OC)ccc2C(=O)N2CCCCCC21 (stereo not drawn) | 4.47 µM (active) | 
5 | Fc1cccc(CN2CCC(N3CC(OCC4CC4)C34CCCCC4)CC2)c1 (stereo not drawn) | 0.501 µM (active) | 
6 | O=C(c1ccccc1)N1CCOc2ccc(CN3CCc4ccccc4C3)cc2C1 | 7.94 µM (active) | 
7 | CCOC(=O)c1c(C)[nH]c(CCC(=O)NCCCN2CCN(c3cccc(Cl)c3)CC2)c1C | inactive | 
8 | O=C(c1ccccc1-n1cccn1)N1CCc2c(nc[nH]c2=O)C1 | inactive | 
9 | CCN1C(=O)COC[C@@H]1C(O)c1ccc(NC(=O)Cc2ccc(OC)cc2)cc1 (stereo partly drawn) | inactive | 
10 | CCOC(=O)c1c(NC(=O)c2ccc(S(=O)(=O)N3CCCC(C)C3)cc2)sc2c1CCN(C(C)C)C2 (stereo not drawn) | 7.94 µM (active) | 
11 | CC(C)Cc1ccc(CN2CCC3(CC2)Cc2ccccc2CNC3=O)cc1 | 11.2 µM (active) | 
12 | Cc1cnc(C)c(N2CCN(C(=O)[C@H]3CC[C@@H](N)C3)CC2)n1 | inactive | 
13 | O=C(NCCC1CCN(C(=O)Nc2ccc(F)cc2F)CC1)c1cccs1 | inactive | 
14 | CCOc1cc(=O)n2c(c1C(=O)Nc1cc(Cl)ccc1F)CCCC2 | inactive | 
15 | CC(=O)N(C1CC1)C1CCOC2(CCN(C(=O)CCc3ccccc3)CC2)C1 (stereo not drawn) | inactive | 
16 | CC(C)(C)C(=O)N1CC[C@@H](CC(=O)O)[C@@H](CCN2CCN(c3cccc(C(F)(F)F)c3)CC2)C1 | inactive | 
17 | O=C1CCN(C(=O)CN2CCCCCC2)CCCC(c2nc(-c3ccccc3)no2)CCN1 (stereo not drawn) | inactive | 
18 | Cc1ccc(NC(=O)N2CC3CC(C2)[C@H]2CCCC(=O)N2C3)cc1F (stereo partly drawn) | inactive | 
19 | Cc1cc2nc3n(c(=O)c2n1CC(=O)NC(C)CCc1ccccc1)CCCC3 (stereo not drawn) | inactive | 
20 | Cc1ccc(F)c(OCC(=O)c2ccc3c(c2)N(CCCC(=O)NCC2CCCO2)C(=O)CO3)c1 (stereo not drawn) | inactive | 
21 | Cc1ccc(CN2CCCOCCNC(=O)CC2)o1 | inactive | 

Row | Structure (SMILES) | Potency | activity, negative = inhibition
22 | COc1ccccc1OC1(C(=O)O)CCN(C(=O)CC2CC2)CC1 | inactive | 
23 | COCCc1noc(-c2ccc(NC(C)c3ncccc3C)nc2)n1 (stereo not drawn) | inactive | 
24 | CCS(=O)(=O)N1CCCN(C(=O)C2CC2)C(c2ccccc2)CC(=O)NCC1 (stereo not drawn) | inactive | 
25 | COc1ccc(NC(=O)Cn2ccn3nc(-c4ccc(F)cc4)c(CO)c3c2=O)c(OC)c1 | inactive | 
26 | Fc1ccc(NC2CCCN(Cc3ccc(C#Cc4cncnc4)cc3)C2)cc1F (stereo not drawn) | inactive | 
27 | CC1CCC2(CC1)OCC(C(=O)NCc1ccc3c(c1)OCO3)N2C(=O)c1ccccc1F (stereo not drawn) | inactive | 
28 | O=C(NCc1ccccc1)[C@@H]1Cc2nc[nH]c2CN1Cc1cccc(OC(F)(F)F)c1 | 10 µM (active) | 
29 | CCn1ncc(N2CCC(NC(=O)c3ccccc3OC)CC2)cc1=O | inactive | 
30 | CCOc1ccccc1C(=O)N[C@@H]1CN(c2ncccn2)C[C@H]1CO | inactive | 
31 | Cc1nn2c(c1-c1ccccc1-c1ccccc1)N(CC1CC1)CCC2 | 0.316 µM (active) | 
32 | CC(=O)N1CCC(C(=O)NCC(=O)N2CCCCCCNC(=O)CC2c2ccccc2)CC1 (stereo not drawn) | inactive | 
33 | CC(C)c1nc2c(c(-c3ccc(O)cc3)n1)CN(C(=O)Nc1ccccc1)CC2 | inactive | 
34 | CCOc1ccc(CNC(=O)c2ccc3nc(CC)c(CC)nc3c2)cc1OC | inactive | 
35 | Cc1noc(-c2cn(C3CCN(C(=O)c4ccoc4)CC3)nn2)n1 | inactive | 
36 | COc1ccc2[nH]c3c(c2c1)CCNC31CCN(C(=O)c2ccnn2C)CC1 | inactive | 
37 | O=C(c1cc(F)ccc1F)N1CCCCCC1c1nnc(-c2ccccc2)o1 (stereo not drawn) | inactive | 
38 | CN(CCc1cn[nH]c1)c1ccc(-c2nc(-c3ccccc3F)no2)cn1 | inactive | 
39 | CS(=O)(=O)N1CCC(F)(c2nc(-c3ccccc3)no2)CC1 | inactive | 
40 | COc1ccc(OC)c(CNC(=O)C2(c3ccc(NC(C)=O)cc3)CCCCC2)c1 | inactive | 
41 | Cn1c(=O)c(=O)n(C)c2cc(NC(=O)c3ccccc3Br)ccc21 | inactive | 
42 | Cc1ccc(N2Cc3c(NCCCOC(C)C)ncnc3N(C)CC2=O)cc1 | inactive | 

Row | Structure (SMILES) | Potency | activity, negative = inhibition
43 | COCc1cc(CC2(NCC(C)(C)C)COC2)no1 |  | -17.5% [at 44.1 µM]
44 | Cc1ccccc1NC(=O)c1cc2cn(C(C)C)cc2s1 | 8.91 µM (active) | 
45 | Cc1cccc(-c2cccc(CN)c2)c1 | 11.2 µM (active) | 
46 | Cc1ccc(CNC(=O)C2(c3ccc(NS(C)(=O)=O)cc3)CCCCC2)cc1 | inactive | 
47 | O=C(c1ccccn1)N1CCC2(CNS(=O)(=O)c3cnccc3O2)C1 (stereo not drawn) | inactive | 
48 | COc1ccccc1Nc1c2c(nc3ccc(NC(=O)/C=C/c4cc(OC)c(OC)c(OC)c4)cc13)CCCC2 | 3.98 µM (active) | 
49 | Cc1ccc(-c2nocc2CCC(=O)N2CCN(c3ccccc3F)CC2)cc1 | inactive | 
50 | O=C1NCCCCCN(Cc2cccnc2)[C@@H]2CN(C(=O)C3CCCCC3)CC[C@@H]12 | inactive | 
51 | Cn1cc(-c2ccccc2Oc2ccccc2)c2nc(CN3CCNC(=O)C3)cn2c1=O | inactive | 
52 | Cc1ccc([C@@H]2CN(C(=O)c3ccco3)[C@@H]3C4CCN(CC4)[C@@H]32)cc1 | inactive | 
53 | O=C(COc1ccccc1)NCc1ccc2c(c1)CCN2C(=O)c1ccc(F)cc1 | inactive | 
54 | COc1ccccc1NC(=O)C1c2ccccc2C(=O)N(CC(C)C)C12CCCC2 (stereo not drawn) | 3.55 µM (active) | 
55 | CC(C)c1nc(CNC(=O)c2ccc(N(C)C)nc2)no1 | inactive | 
56 | Cc1cc(CNC(=O)C2CCCN(C3CCN(CCc4ccccc4)CC3)C2)on1 (stereo not drawn) | inactive | 
57 | CCn1nccc1C(=O)N1CCn2nnc(CCC(=O)NCc3ccccc3)c2C1 | inactive | 
58 | CCc1nc2nc(C)cc(Nc3ccc(F)c(Cl)c3)n2n1 | 3.55 µM (active) | 
59 | CCN1CCc2nc3sc(C(=O)Nc4ccccc4OC(F)(F)F)c(N)c3cc2C1 | 10 µM (active) | 
60 | CCc1ccc(Nc2nn3c(=O)c4cc5c(cc4nc3s2)OCO5)cc1 | inactive | 
61 | COc1ccc(-c2ccc3c(c2)C(=O)N2CCN(C(=O)CC4(CC(=O)O)CCCC4)C[C@H]2C(=O)N3)cc1 | inactive | 
62 | COC(=O)c1ccccc1NC(=O)c1ccc(COc2ccccc2Cl)o1 | inactive | 
63 | O=C(Cc1cccc(F)c1)N1CCCC(Cc2nncn2-c2ccccc2)C1 (stereo not drawn) | inactive | 
